# Results filed as inconclusive are left out. Values without a mark were called inactive. Calls of active or inactive are those of the source. The call rests on the fitted dose curve; in most records, active means well fitted curve in the direction sought with a large enough effect; inconclusive means small, poorly fitted or top-dose-only effect, or another doubt; inactive means no such curve, though single readings can be large; an effect the other way counts as inactive or inconclusive.
# What was measured:
# [1] = Quantitative High-Throughput drug screen in 47 multiple myeloma cell lines against the NCATS MIPE library collection: KMS20_JCRB cell viability assay (AID 1918973); further: nearly all actives have a fitted effect of over 45% in size
# How it was run: (§1)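 CellTiter-Glo luminescence (ATP) after 48 h compound exposure, 37C/5% CO2; 500 cells/well; MIPE 4.0 approved/investigational drugs pinned in; DMSO = 100%, media only = 0% viability.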
# [2] = Quantitative High-Throughput drug screen in 47 multiple myeloma cell lines against the NCATS MIPE library collection: KMS21BM_JCRB cell viability assay (AID 1918974); details: ATP luminescence, 48 h; viability: at 45.8 µM (top of the series) unless noted
# How it was run: as §1
# [3] = Quantitative High-Throughput drug screen in 47 multiple myeloma cell lines against the NCATS MIPE library collection: KMS26_JCRB cell viability assay (AID 1918975); further: nearly all actives have a fitted effect of over 45% in size
# How it was run: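 qHTS of the MIPE 4.0 collection: 500 myeloma cells/well, 48 h drug exposure at 37C in 5% CO2, then CellTiter-Glo for 5 min at room temperature before luminescence reading.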
# [4] = Quantitative High-Throughput drug screen in 47 multiple myeloma cell lines against the NCATS MIPE library collection: MMM1_PLB cell viability assay (AID 1918976); further: nearly all actives have a fitted effect of over 35% in size
# How it was run: (§2)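 ATP-based CellTiter-Glo luminescence after 48 h drug exposure (37 °C, 5% CO2) of 500 myeloma cells per well. DMSO-only wells set 100% viability, media-only wells 0%; MIPE 4.0 library added by pin tool.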
# [5] = Quantitative High-Throughput drug screen in 47 multiple myeloma cell lines against the NCATS MIPE library collection: MOLP8_DSMZ cell viability assay (AID 1918977); further: nearly all actives have a fitted effect of over 45% in size
# How it was run: as §2
# [6] = Quantitative High-Throughput drug screen in 47 multiple myeloma cell lines against the NCATS MIPE library collection: OCIMY1_PLB cell viability assay (AID 1918979); further: nearly all actives have a fitted effect of over 35% in size
# How it was run: as §2
# [7] = Quantitative High-Throughput drug screen in 47 multiple myeloma cell lines against the NCATS MIPE library collection: MM1R_ATCC cell viability assay (AID 1918981); further: nearly all actives have a fitted effect of over 35% in size
# How it was run: as §2
# [8] = Quantitative High-Throughput drug screen in 47 multiple myeloma cell lines against the NCATS MIPE library collection: LP1_DSMZ cell viability assay (AID 1918982); further: nearly all actives have a fitted effect of over 35% in size
# How it was run: as §2
# [9] = Quantitative High-Throughput drug screen in 47 multiple myeloma cell lines against the NCATS MIPE library collection: KMS28PE_JCRB cell viability assay (AID 1918983); further: nearly all actives have a fitted effect of over 35% in size
# How it was run: as §2
# [10] = Quantitative High-Throughput drug screen in 47 multiple myeloma cell lines against the NCATS MIPE library collection: L363_DSMZ cell viability assay (AID 1918984); further: nearly all actives have a fitted effect of over 40% in size
# How it was run: as §2
# [11] = Quantitative High-Throughput drug screen in 47 multiple myeloma cell lines against the NCATS MIPE library collection: KMS34_JCRB cell viability assay (AID 1918985); further: nearly all actives have a fitted effect of over 40% in size
# How it was run: as §2
# [12] = Quantitative High-Throughput drug screen in 47 multiple myeloma cell lines against the NCATS MIPE library collection: OCIMY7_PLB cell viability assay (AID 1918987); further: nearly all actives have a fitted effect of over 65% in size
# How it was run: as §2
# [13] = Quantitative High-Throughput drug screen in 47 multiple myeloma cell lines against the NCATS MIPE library collection: OCIMY5_PLB cell viability assay (AID 1918988); further: nearly all actives have a fitted effect of over 65% in size
# How it was run: as §2
# [14] = Quantitative High-Throughput drug screen in 47 multiple myeloma cell lines against the NCATS MIPE library collection: OPM1_PLB cell viability assay (AID 1918989); further: nearly all actives have a fitted effect of over 40% in size
# How it was run: as §2
# [15] = Quantitative High-Throughput drug screen in 47 multiple myeloma cell lines against the NCATS MIPE library collection: SKMM1_PLB cell viability assay (AID 1919863); details: SKMM1 myeloma viability, CellTiter-Glo ATP, 48 h; viability: hits give low values; further: nearly all actives have a fitted effect of over 35% in size
# How it was run: as §2
# [16] = Quantitative High-Throughput drug screen in 47 multiple myeloma cell lines against the NCATS MIPE library collection: U266_ATCC cell viability assay (AID 1919864); further: nearly all actives have a fitted effect of over 35% in size
# How it was run: as §2
# [17] = Quantitative High-Throughput drug screen in 47 multiple myeloma cell lines against the NCATS MIPE library collection: XG6_PLB cell viability assay (AID 1919865); further: nearly all actives have a fitted effect of over 40% in size
# How it was run: as §2
# [18] = Quantitative High-Throughput drug screen in 47 multiple myeloma cell lines against the NCATS MIPE library collection: XG1_PLB cell viability assay (AID 1919866); further: nearly all actives have a fitted effect of over 35% in size
# How it was run: as §2
# [19] = Quantitative High-Throughput drug screen in 47 multiple myeloma cell lines against the NCATS MIPE library collection: NCIH929_DSMZ cell viability assay (AID 1918978); further: nearly all actives have a fitted effect of over 35% in size
# How it was run: as §2
# [20] = Quantitative High-Throughput drug screen in 47 multiple myeloma cell lines against the NCATS MIPE library collection: MM1S_ATCC cell viability assay (AID 1918980); further: nearly all actives have a fitted effect of over 45% in size
# How it was run: as §2
# Potency means the concentration at half of the fitted maximal effect.
structure (smiles),measurement,setting,value
CNC(=O)c1nn(C)c2c1C(C)(C)Cc1cnc(Nc3ccc(N4CCN(C)CC4)cc3)nc1-2,Potency,[1],2.96 µM (active)
same,Potency,[2],0.132 µM (active)
same,Potency,[3],13.2 µM (active)
same,Potency,[4],11.8 µM (active)
same,Potency,[5],1.87 µM (active)
same,Potency,[6],5.26 µM (active)
same,Potency,[7],3.32 µM (active)
same,Potency,[8],5.9 µM (active)
same,Potency,[9],4.18 µM (active)
same,Potency,[10],0.662 µM (active)
same,Potency,[11],1.48 µM (active)
same,Potency,[12],1.32 µM (active)
same,Potency,[13],1.18 µM (active)
same,Potency,[14],1.66 µM (active)
same,Potency,[15],9.35 µM (active)
same,Potency,[16],0.935 µM (active)
same,Potency,[17],2.96 µM (active)
same,Potency,[18],2.64 µM (active)
CC(=O)c1c(C)c2cnc(Nc3ccc(N4CCNCC4)cn3)nc2n(C2CCCC2)c1=O,Potency,[1],7.43 µM (active)
same,Potency,[2],14.8 µM (active)
same,Potency,[3],18.7 µM (active)
same,Potency,[5],18.7 µM (active)
same,Potency,[19],20.9 µM (active)
same,Potency,[20],20.9 µM (active)
same,Potency,[7],14.8 µM (active)
same,Potency,[8],5.9 µM (active)
same,Potency,[9],18.7 µM (active)
same,Potency,[10],23.5 µM (active)
same,Potency,[13],11.8 µM (active)
same,Potency,[14],18.7 µM (active)
same,Potency,[15],16.6 µM (active)
same,Potency,[16],20.9 µM (active)
same,Potency,[17],14.8 µM (active)
same,Potency,[18],14.8 µM (active)
CN(C)Cc1c(C(=O)NCCOc2ccc(C(=O)NO)cc2)oc2ccccc12,Potency,[1],0.372 µM (active)
same,Potency,[2],0.0469 µM (active)
same,Potency,[3],1.05 µM (active)
same,Potency,[4],0.59 µM (active)
same,Potency,[6],1.66 µM (active)
same,Potency,[20],0.469 µM (active)
same,Potency,[7],0.469 µM (active)
same,Potency,[10],0.332 µM (active)
same,Potency,[11],0.526 µM (active)
same,Potency,[12],0.59 µM (active)
same,Potency,[13],0.469 µM (active)
same,Potency,[14],0.469 µM (active)
same,Potency,[15],1.05 µM (active)
same,Potency,[16],1.18 µM (active)
same,Potency,[17],2.96 µM (active)
same,Potency,[18],1.05 µM (active)
Nc1ccn([C@@H]2CS[C@H](CO)O2)c(=O)n1,Potency,[1],10.8 µM (active)
same,viability,[2],155% [at 92.2 µM] (active)
same,Potency,[5],inactive
same,Potency,[7],inactive
same,Potency,[9],inactive
same,Potency,[10],inactive
same,Potency,[13],inactive
same,Potency,[14],inactive
same,viability,[15],127%
C=CC(=O)Nc1cc2c(Nc3ccc(F)c(Cl)c3)ncnc2cc1OCCCN1CCOCC1,Potency,[1],0.526 µM (active)
same,Potency,[3],5.26 µM (active)
same,Potency,[4],18.7 µM (active)
same,Potency,[5],8.33 µM (active)
same,Potency,[19],2.64 µM (active)
same,Potency,[6],23.5 µM (active)
same,Potency,[20],18.7 µM (active)
same,Potency,[8],16.6 µM (active)
same,Potency,[9],18.7 µM (active)
same,Potency,[11],14.8 µM (active)
same,Potency,[12],0.296 µM (active)
same,Potency,[13],5.9 µM (active)
same,Potency,[14],2.96 µM (active)
same,Potency,[15],16.6 µM (active)
same,Potency,[16],18.7 µM (active)
same,Potency,[17],1.66 µM (active)
same,Potency,[18],2.64 µM (active)

# From PubChem BioAssay (NCATS)
